Laboratory results taken from PubChem BioAssay AID1415 (NMMLSC, 2008).
In all, about 220,000 compounds went through this assay and about 710 (0.32%) were called active. Shown is part of a subset that was picked to be rich in actives. Values without a mark were called inactive. Rule as the data show it: active = binding response below about 49% or above about 150%; inactive = in between.

Target: Guanine nucleotide-binding protein G(o) subunit alpha (Homo sapiens) (UniProt P09471)
Test: modulators of RGS4 binding to Galphao, primary screen, biochemical, multiplexed bead flow cytometry (AID 1415);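 also: fluorescent Galphao activated with aluminum fluoride binding bead-coupled RGS4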
Conditions: at 10 µM, actives lie on both sides

Sequence of Guanine nucleotide-binding protein G(o) subunit alpha (Homo sapiens) (P09471 whole entry, looked up): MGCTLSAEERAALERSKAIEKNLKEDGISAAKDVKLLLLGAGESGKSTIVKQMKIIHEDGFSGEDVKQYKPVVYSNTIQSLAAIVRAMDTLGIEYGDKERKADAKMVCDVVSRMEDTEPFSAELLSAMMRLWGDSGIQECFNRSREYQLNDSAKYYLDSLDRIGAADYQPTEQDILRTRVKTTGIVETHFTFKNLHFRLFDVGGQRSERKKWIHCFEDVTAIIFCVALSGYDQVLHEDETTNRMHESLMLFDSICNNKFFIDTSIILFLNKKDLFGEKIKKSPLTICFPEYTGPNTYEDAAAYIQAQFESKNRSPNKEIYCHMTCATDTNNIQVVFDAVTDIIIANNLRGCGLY

With `CN1CCN(C(CNS(=O)(=O)c2cccs2)c2cccnc2)CC1` (centres undefined) the binding response (% of control) was 0.16% (active).
`Oc1ccc(N=Nc2nccs2)c(O)c1` was tested, and the binding response (% of control) was -21.6% (active).
In the case of `CCCn1nnnc1NC(=O)COc1ccc(Cl)cc1C`, the binding response (% of control) is reported as 22.6% (active).
`CCOc1ccccc1NC(=O)c1cc(S(=O)(=O)N2CCC3(CC2)OCCO3)ccc1F` was tested, and the binding response (% of control) was -0.18% (active).
`C=CCn1c(Cn2nnc3ccccc32)nnc1SCC(=O)N/N=C/c1cc(Br)cc(OC)c1O` was tested, and the binding response (% of control) was -38.5% (active).
For `Cc1cc2nc(C)n(CCCNC(=O)Nc3ccccc3)c2cc1C`, the binding response (% of control) was 158% [activator] (active).
For `CCCC1C(c2ccccc2)C(C#N)(C#N)C2(C#N)CC1(N)NC2=O` (centres undefined), the binding response (% of control) was 162% [activator] (active).
In the case of `CCCCOC(=O)Cn1c(=N)n(CCN(CC)CC)c2ccccc21`, the binding response (% of control) is reported as 184% [activator] (active).
With `Cc1ccc(S(=O)(=O)NCC(=O)OCC(=O)N2CCc3ccccc32)cc1` the binding response (% of control) was 204% [activator] (active).
In the case of `COc1cc(C2/C(=C(\O)c3ccc4c(c3)CC(C)O4)C(=O)C(=O)N2Cc2ccco2)ccc1O` (centres undefined), the binding response (% of control) is reported as 18.3% (active).

First: Cc1ccc(NC(=O)NCC(c2cccnc2)N2CCOCC2)cc1 (centres undefined)
Second: Cc1ccc(S(=O)(=O)N(C)CC(=O)N2CCc3ccccc32)cc1
The binding response (% of control) of the first is higher: 105% for the first, 104% for the second.

Compared with `CN1CCN(S(=O)(=O)c2ccc(N3CCN(S(=O)(=O)c4cccs4)CC3)nc2)CC1`, `O=C(CNCc1cccs1)Nc1cc(S(=O)(=O)N2CCCC2)ccc1Cl` is higher in binding response (% of control): 101% for the first, 103% for the second.

Compared with `OCCC1CN(Cc2ccc(Oc3ncccn3)cc2)CCN1CCc1ccccc1` (centres undefined), `COc1ccc(COCCN2CCN(S(=O)(=O)c3ccccc3)CCC2=O)cc1` is lower in binding response (% of control): 98.9% for the first, 84% for the second.

Compared with `O=C(Nc1cc(Cl)cc(Cl)c1)C(NCCCO)c1ccccc1` (centres undefined), `CC(NC(=O)C(=O)Nc1nccs1)c1ccccc1` (centres undefined) is lower in binding response (% of control): 102% for the first, 94.3% for the second.

Going from `O=C(O)CCCCCNc1ncnc2ccc(Br)cc12` to `O=C(CCc1ccccc1)NNC(=O)c1ccc(Br)cc1`, the binding response (% of control) rises from 98% to 109%.

First: Oc1ccc2ccccc2c1N=Nc1nccs1
Second: Cc1nc(NNC(=O)c2ccccc2)cc(-c2ccccc2)n1
The binding response (% of control) of the first is lower: 99.9% for the first, 101% for the second.

Going from `CC(CC(=O)C1C(C)C=CCC1(C)C)NNC(N)=O` (centres undefined) to `C#CCO[C@@H]1C[C@H](n2cnc3c(=O)[nH]c(NC(=O)C(C)C)nc32)O[C@@H]1CO`, the binding response (% of control) falls from 101% to 81.4%.

Going from `O=C(c1ccc(=O)oc1)N1CCC(C(O)(c2ccccc2)c2ccccc2)CC1` to `Cc1ccccc1CC1(CO)CCCN(C(=O)c2cc(-c3ccccc3)no2)C1` (centres undefined), the binding response (% of control) rises from 100% to 110%.

Compared with `COC(=O)CCCC1=CC2=C(c3ccccc3)C(=O)C(C)(OC(=O)C3CCCC3)C(=O)C2=CN1c1ccc(OC)cc1` (centres undefined), `COc1ccc(/C(O)=C2\C(=O)C(=O)N(Cc3ccco3)C2c2ccc(OC)cc2OC)cc1` (centres undefined) is higher in binding response (% of control): 97% for the first, 99.5% for the second.

Going from `Cc1cc(NC(=O)COc2ccc(Cl)cc2Cl)n(CCC#N)n1` to `CCOC(=O)N1CCN(C(=O)COc2ccc(Cl)cc2C)CC1`, the binding response (% of control) rises from 94.6% to 102%.

First: CC(Oc1ccccc1)C(=O)Nc1oc(-c2ccco2)c(-c2ccco2)c1C#N (centres undefined)
Second: CCn1c(=N)n(CC(=O)c2cccc(OC)c2)c2ccccc21
The binding response (% of control) of the first is lower: 96.1% for the first, 98.3% for the second.

Compared with `O=C(CC1SCCNC1=O)Nc1ccc(Cl)cc1` (centres undefined), `COC(=O)c1c(C)oc(C)c1S(=O)(=O)NCc1ccc(Cl)cc1` is lower in binding response (% of control): 102% for the first, 98.2% for the second.

First: C/C(=N\NC(=S)NC(C)C)c1ccc(C(C)(C)C)cc1
Second: Cc1cc(NC(=O)OC(C)C)ccc1-c1ccc(NC(=O)OC(C)C)cc1C
The binding response (% of control) of the first is higher: 102% for the first, 96.1% for the second.

Going from `CCOc1ccccc1NC(=O)CCN1CCN(S(=O)(=O)c2ccc(OC)cc2)CC1` to `Cc1c(C(=O)Nc2ccccc2Cl)oc2ccc(S(=O)(=O)N3CCC4(CC3)OCCO4)cc12`, the binding response (% of control) rises from 97% to 106%.

First: CS(=O)(=O)c1sc(C(=O)NC(=S)Nc2ccc(OC(F)(F)F)cc2)c2c1C=CCC2
Second: CCOC(=O)c1ccc(NC(=O)c2nc[nH]c2C(=O)NCc2ccccc2)cc1
The binding response (% of control) of the first is higher: 113% for the first, 103% for the second.

First: C=C(C)C(=O)Nc1cccc(C2=NOC3(C2)C[C@H](C(N)=O)N(C(=O)C(c2ccccc2)c2ccccc2)C3)c1 (some centres undefined)
Second: Cc1onc(-c2ccccc2)c1C(=O)N=C(N)c1ccc(Cl)cc1
The binding response (% of control) of the first is lower: 100% for the first, 104% for the second.

First: Cc1ccc(Cn2c(SCC(=O)N/N=C/c3ccccc3OCC(=O)O)nc3ccccc32)cc1
Second: COc1ccc(OC)c(/C=N/NC(=O)CSc2nnc(C)n2-c2ccccc2)c1
The binding response (% of control) of the first is higher: 98.8% for the first, 96.1% for the second.

`CCC(C)NC(=O)Cn1nc(C(F)(F)F)c2c1CCC2` (centres undefined) and `COC(=O)CNc1nc(Cl)nc(N2CCC(C)CC2)n1` are the same in binding response (% of control): 101% for the first, 101% for the second.

First: CN(C)c1ccc(/C=N/NC(=O)c2ccc(Cn3cc(Br)cn3)o2)cc1
Second: O=C(CN(C(=O)c1csnn1)c1cccc(F)c1)NCc1ccc(F)cc1
The binding response (% of control) of the first is higher: 98.7% for the first, 97.4% for the second.

Compared with `Cc1nnc(SCC(=O)N2c3ccccc3C(C)(c3ccc(Cl)cc3)CC2(C)C)s1` (centres undefined), `N#Cc1ccc(CSc2nnc3ccccn23)cc1` is higher in binding response (% of control): 96.9% for the first, 101% for the second.

Going from `Cc1nc2cc(NC(=O)NC3CC3)ccc2n1C` to `Cc1nc2cc(NC(=O)Nc3cccc(F)c3)ccc2n1C`, the binding response (% of control) falls from 103% to 91.6%.

First: CCCCC1=CC2=CC(=O)C(C)(OC(=O)CC)C(=O)C2=CN1CCCOC(C)C (centres undefined)
Second: CCCCOC(=O)Cn1c(=O)n(CC(=O)OCCCC)c2cc(C)ccc21
The binding response (% of control) of the first is lower: 96% for the first, 103% for the second.

Compared with `NC1=NC[C@@H](Cc2ccc(O)cc2)N1CC1CCCCC1`, `COCCCN1C(=O)C(=O)/C(=C(/O)c2ccc3c(c2)CC(C)O3)C1c1cccnc1` (centres undefined) is higher in binding response (% of control): 87.1% for the first, 95% for the second.

Going from `Cc1cnc(C(=O)OCC(=O)N2CCc3ccccc32)cn1` to `C=CCC1(CC=C)CCCN1C(=O)CC1C(=O)NCCN1Cc1ccccc1OC` (centres undefined), the binding response (% of control) falls from 104% to 102%.

`[O-][n+]1c2c(nn1-c1ccc(Cl)c(Cl)c1)-c1nonc1CC2` showed a binding response (% of control) of 106%.
